In the library only some 2% were active in any assay of this set; here they are far more common.
ADAM17 inh = inhibitors of human ADAM17; P78536; recombinant ADAM17, EDANS/DABCYL FRET peptide cleavage; inhibition, % at 6.95 µM; 370,000 tested, 0.83% active;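 active = inhibition above the mean of compounds lying between control limits plus 3 SD, set per campaign, cut at about 8.5% in these data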;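 note: 0% = DMSO-only wells as the low control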
FAS TE block = FAS thioesterase (human) inhibition. P49327. recombinant FAS-TE, OMFH fluorogenic substrate, fluorescence endpoint. inhibition, % at 15 µM. 360,000 tested, 0.67% active. AID 602261;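 active = compounds whose normalised, plate-corrected inhibition of enzyme fluorescence in the single-dose primary screen is 50% or more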;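 note: 0% = DMSO with enzyme and 100% = substrate without enzyme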
ADAM10 inh = inhibits human ADAM10. recombinant ADAM10, EDANS/DABCYL FRET peptide cleavage, 3 h. inhibition, % at 7 µM. 370,000 tested, 0.62% active;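 active = inhibition above a per-campaign cutoff equal to the mean of compounds falling between control-based bounds plus 3 SD, cut at about 20% in these data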;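 note: 0% = DMSO wells while the 100% control is not disclosed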
Target sequence (O14672 214-748 limits assumed): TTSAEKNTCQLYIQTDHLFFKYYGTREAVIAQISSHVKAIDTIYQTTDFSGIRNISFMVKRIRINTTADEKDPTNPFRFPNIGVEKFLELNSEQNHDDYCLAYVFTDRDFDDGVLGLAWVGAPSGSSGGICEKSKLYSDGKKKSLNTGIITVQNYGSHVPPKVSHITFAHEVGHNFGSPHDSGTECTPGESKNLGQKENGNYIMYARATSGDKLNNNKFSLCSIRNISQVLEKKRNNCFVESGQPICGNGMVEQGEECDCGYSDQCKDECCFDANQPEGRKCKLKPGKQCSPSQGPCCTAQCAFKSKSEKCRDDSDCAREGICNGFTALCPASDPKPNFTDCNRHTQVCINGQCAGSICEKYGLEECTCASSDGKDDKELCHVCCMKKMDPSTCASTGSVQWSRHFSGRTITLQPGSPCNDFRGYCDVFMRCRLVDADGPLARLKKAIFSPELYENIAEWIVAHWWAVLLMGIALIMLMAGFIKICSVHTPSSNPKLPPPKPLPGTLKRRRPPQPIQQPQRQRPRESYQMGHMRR
GC-B act = GC-B (human) receptor activation. HEK293-GC-B cells, CNP EC30, cGMP TR-FRET; 0% at EC30 CNP, 100% saturating CNP. activation, % at 10 µM. 370,000 tested, 0.11% active. AID 1920062;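 active = activation at 10 µM reaching about 35% in either raw or pattern-adjusted values, limit read from the data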
GC-A act = GC-A (human) enzyme activation; P16066; HEK293 GC-A cells, cGMP TR-FRET, EC30 ANP; 0% at EC30 ANP, 100% saturating ANP; activation, % at 10 µM; 370,000 tested, 0.14% active; AID 1671463; in the data active = activation above about 40%
FAS-TE conf = confirmation of human fatty acid synthase thioesterase inhibitors. inhibition, % at 15 µM. shares compounds with FAS TE block. recombinant FAS-TE, OMFH fluorogenic substrate, fluorescence. AID 624325. 2,300 tested, 45% active;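 active = compounds inhibiting the enzyme by at least 50% at 15 µM in any one of the replicates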;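 note: 0% = enzyme with DMSO only and 100% = wells lacking enzyme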
An asterisk follows results filed as active; . = no result shown.

SMILES	ADAM17 inh	FAS TE block	ADAM10 inh	GC-B act	GC-A act	FAS-TE conf
COc1ccc(OC)c(S(=O)(=O)N2CCN(c3ccccc3)CC2)c1	-2	8	2	-7	-8	.
Nc1cc(-c2ccc(OC(F)(F)F)cc2)nn1-c1ccc(Cl)c(Cl)c1	2	58*	7	5	-4	25
CCC1CCCCN1c1ccc([N+](=O)[O-])cc1/C=N/NC(=O)Cn1c2ccccc2c(=O)c2ccccc21 (centres undefined)	-14	60*	-74	2	-2	21
COC(=O)c1ccc(NC(=O)c2nc(S(=O)(=O)Cc3cccc(C)c3)ncc2Cl)cc1	-5	55*	-5	3	9	29
COc1ccccc1-n1c2nc3ccccc3nc2c2c(=O)n(-c3cc(C)cc(C)c3)cnc21	-3	92*	-20	5	8	33
COC(=O)[C@H](CC(C)C)N(Cc1cn(CC2CCCCC2)nn1)S(=O)(=O)c1ccccc1Br	5	.	14	1	1	.
C[C@@H]1COc2cccc(F)c2S(=O)(=O)N1C	-5	.	-4	-3	1	.
CCOC(=O)[C@]12CCCC=C1N(Cc1ccc(OC)cc1)C(=O)[C@@H]2CC(=O)NCc1ccc(OC)c(OC)c1	-2	.	6	1	-2	.
COC(=O)C1=C(C(=O)OC)[C@]2([C@H]3CCCCN[C@@H](Cc4ccccc4)C(=O)N3Cc3ccccc3)C=C[C@H]1O2	4	75*	19	-12	-3	11
CC(C)[C@H](NC(=O)OC(C)(C)C)c1nnc(S(=O)(=O)Cc2c(F)cccc2Cl)o1	-3	83*	1	6	8	82*
C=CCN1[C@H](Cc2ccccc2)COc2cc(F)ccc2S1(=O)=O	1	.	3	-6	1	.
CCc1nc2c(OCc3ccc(Cl)cc3)cccn2c1N(C=O)Cc1ccccc1	0	64*	-3	2	1	71*
CC(C)(C)c1ccc(-c2nnc(SCC(=O)Nc3ccc4c(c3)OCCO4)n2-c2ccc(Cl)cc2)cc1	2	.	4	10	-1	.
O=C(N[C@H](Cc1ccccc1)C(=O)NCc1ccc2c(c1)OCO2)[C@H]1O[C@@H](n2ccc(=O)[nH]c2=O)[C@H](O)[C@@H]1O	-2	.	-2	-1	0	.
CCN(CC(=O)Nc1ccccc1OC)C(=O)c1ccc2[nH]c3c(c2c1)CC(C)CC3 (centres undefined)	-3	14	-18	3	-3	.
CC(C)Cn1c(N)c(C(=O)COC(=O)c2cc(-c3ccco3)nc3ccccc23)c(=O)n(C)c1=O	-2	11	0	4	-9	.
COC(=O)[C@]12C[C@H](CC(=O)NCc3ccccc3)C(=O)N(CCc3ccc(OC)c(OC)c3)C1=C[C@H](C(C)C)O[C@@H]2C1CC1	-6	.	-3	3	0	.
COc1ccccc1C(=O)Nc1ccc(S(=O)(=O)N2CCc3ccccc32)cc1	3	51*	6	-5	-4	26
COc1ccc(C(=O)OC(C)C(=O)NC(C)CCc2ccccc2)cc1[N+](=O)[O-] (centres undefined)	0	59*	-4	2	0	32*
Nc1c(Cl)cc(-c2csc(N3CCCC3c3nc4cc(Cl)c(Cl)cc4n3CCCO)n2)cc1Cl (centres undefined)	0	14	5	-7	-6	.
O=C(NCC1COc2ccccc2O1)c1ccc(F)c(S(=O)(=O)N2CCOCC2)c1 (centres undefined)	-2	-1	3	1	1	.
C/C=C/C=N/NC(=O)CN(c1ccc(Br)cc1)S(=O)(=O)c1ccccc1	1	58*	6	0	-5	72*
CC#CCN1c2ccccc2[C@]23C[C@@H](C(=O)OC)N(C(=O)c4ccco4)C2=NC(C(=O)OC)=C(C(=O)OC)[C@H]13	-2	-9	-5	-15	-6	.
COc1cc(/C=N/Nc2nc(Nc3ccccc3)nc(N3CCOCC3)n2)ccc1OC(=O)c1ccco1	6	67*	-2	6	14	24
Cc1nc2c(sc3nc(N4CCOCC4)c4c(c32)CC(C)(C)OC4)c(-c2ccccc2)c1C(=O)O	-8	21	-10	-4	13	.
SMILES	ADAM17 inh	FAS TE block	ADAM10 inh	GC-B act	GC-A act	FAS-TE conf
C/C=C/C=C/C(=O)OC(C)C(=O)Nc1cc([N+](=O)[O-])ccc1OC (centres undefined)	-3	73*	1	-2	7	60*
O=C(C/C=N\OCc1ccc([N+](=O)[O-])cc1)Nc1ccc(Br)cc1	3	55*	5	-2	-4	57*
COC(=O)[C@H](CC(C)C)N(CCCc1cn(Cc2ccccc2)nn1)S(=O)(=O)c1ccc(F)cc1Br	7	.	16	6	-4	.
COc1ccc(OC)c(NC(=O)c2cc3n(n2)C(C(F)(F)F)CC(c2ccc4c(c2)OCO4)N3)c1 (centres undefined)	8	-5	15	1	-4	.
Cc1ccc(S(=O)(=O)N(C)C[C@H]2Oc3cc(Br)ccc3S(=O)(=O)N([C@H](C)CO)C[C@@H]2C)cc1	2	-6	-4	2	5	.
Cn1c2ccccc2c2nnc(SCc3ccc4nonc4c3)nc21	2	58*	0	0	3	23
Cc1cc2c(=O)oc(-c3ccccc3Br)nc2s1	-3	59*	0	-8	-3	65*
Cc1cnc(C(=O)N2CCc3c([nH]c4ccccc34)C2c2ccc(F)cc2)cn1 (centres undefined)	2	17	6	-1	-6	.
O=C(Nc1ccccc1[N+](=O)[O-])OCC=Cc1ccccc1	1	55*	-17	4	2	59*
Nc1[nH]c(C(=O)c2ccc(Br)cc2)c(-c2cccc3ccccc23)c1C(=O)NCCc1c[nH]c2ccccc12	-1	.	-14	1	-4	.
COc1ccc(NC(=O)Nc2cccc3c2O[C@H](CN(C)C(=O)Nc2ccc(C(F)(F)F)cc2)[C@@H](C)CN([C@H](C)CO)C3=O)cc1	.	52*	.	.	.	56*
COc1cc(C(=O)NC(=S)Nc2ccccc2[N+](=O)[O-])cc(OC)c1OC	2	65*	5	-10	2	25
COC(=O)[C@]12C[C@H](CC(=O)NCCCCc3ccccc3)C(=O)N(Cc3ccco3)C1=C[C@H](C(C)C)O[C@@H]2C1CC1	7	.	9	-6	-8	.

Bioassay records (PubChem)
